# Measurements from PubChem BioAssay (NCATS).
# Values without a mark were called inactive. Results filed as inconclusive are left out. Entries that show only a call come without a potency. The source made the active and inactive calls. Calls follow the shape of the dose curve; as a rule, active = well fitted curve in the direction sought with a large enough effect; inconclusive = small, poorly fitted or top-dose-only effect, or another doubt; inactive = no such curve, though single readings can be large; an effect the other way counts as inactive or inconclusive.
# What was measured:
# [1] = target: Glutathione peroxidase 1 (Homo sapiens) (UniProt P07203); test: Primary qHTS Assay for Inhibitors of Recombinant Selenoprotein Glutathione Peroxidase 1 (GPX1) (AID 1845191); also: nearly all actives have a fitted effect of over 65% in size
# Summary of the method: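 10 nM GPX1 + cpd, 30 min RT; start w/ 1 mM GSH, 0.5 mM cumene hydroperoxide, 0.5 mM NADPH, 100 nM GR, 0.01% BSA; buffer 50 mM Tris-HCl pH 7.5, 2 mM EDTA, 150 mM NaCl; Fl 340/450, 0 & 15 min.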
# [2] = target: Phospholipid hydroperoxide glutathione peroxidase GPX4 (Homo sapiens) (UniProt P36969); test: Primary qHTS Assay for Inhibitors of Recombinant Selenoprotein Glutathione Peroxidase 4 (GPX4) (AID 1845192); also: nearly all actives have a fitted effect of over 65% in size; as to activity change, negative = inhibition: series mostly up to about 50 µM
# Summary of the method: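 NADPH consumption, followed by fluorescence at 340/450 nm between 0 and 15 min, reports GPX4 activity via coupled glutathione reductase (100 nM). Enzyme 200 nM was pre-exposed to compound 30 min; 0.5 mM cumene hydroperoxide and 1 mM GSH served as substrates.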
# [3] = target: Luciferin 4-monooxygenase (Photinus pyralis) (UniProt P08659); test: Primary firefly luciferase (FLuc) qHTS assay for identification of artifact compounds. (AID 1845220); also: nearly all actives have a fitted effect of over 60% in size; as to activity change, negative = inhibition: series mostly up to about 54 µM
# Summary of the method: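 Compounds sat 15 min at room temperature with 10 uM luciferin and 10 uM ATP (pH 7.6 Tris acetate). Firefly luciferase (10 nM final) was then added, and luminescence was read 5 min later. Data normalized to no-enzyme and DMSO controls were Hill-fitted.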
# [4] = Primary fluorescence-based thiol-reactive (MSTI) qHTS assay for identification of artifact compounds. (AID 1845221); also: nearly all actives have a fitted effect of over 65% in size; also: potency is read from the fitted curve at half-maximal effect;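 as to activity change, negative = thiol reactive: series mostly up to about 54 µM; thiol-reactive compounds lower the probe fluorescence signal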
# Summary of the method: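 Curve-fitted percent inhibition (4-parameter Hill) derived from fluorescence, Ex 525/Em 598 nm, scaled with Acetyl-MSTI and MSTI; 1 h incubation at room temperature.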
# [5] = test system: Nanoluciferase (engineered Oplophorus gracilirostris luciferase); test: Primary Nanoluciferase (NLuc) qHTS assay for identification of artifact compounds. (AID 1845222); also: series mostly up to about 54 µM
# Summary of the method: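 Luminescence from secreted NLuc (filtered, 1:55-diluted S16 cell medium) read 5 min after Nano-Glo substrate; compounds preincubated 15 min, RT. Hill fits of inhibition normalized to DMSO and no-enzyme.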
# [6] = Primary redox qHTS assay for identification of artifact compounds. (AID 1845223)
# Summary of the method: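 Amplex Red (25 uM) and HRP (250 mU/mL) in HBSS, with compounds for 15 min, then 250 uM DTT for 30 min, room temperature, dark. Fluorescence 525/598 nm read; normalized to DMSO and 10 uM DA3003; Hill fit.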
# Chain of Glutathione peroxidase 1 (Homo sapiens) (P07203 whole entry, looked up): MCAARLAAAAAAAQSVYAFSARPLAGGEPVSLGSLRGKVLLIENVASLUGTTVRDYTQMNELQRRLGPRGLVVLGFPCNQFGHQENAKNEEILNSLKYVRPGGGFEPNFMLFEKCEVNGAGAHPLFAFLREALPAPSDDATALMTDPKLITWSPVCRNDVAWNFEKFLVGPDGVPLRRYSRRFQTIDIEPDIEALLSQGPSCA
# Chain of Phospholipid hydroperoxide glutathione peroxidase GPX4 (Homo sapiens) (P36969 whole entry, looked up): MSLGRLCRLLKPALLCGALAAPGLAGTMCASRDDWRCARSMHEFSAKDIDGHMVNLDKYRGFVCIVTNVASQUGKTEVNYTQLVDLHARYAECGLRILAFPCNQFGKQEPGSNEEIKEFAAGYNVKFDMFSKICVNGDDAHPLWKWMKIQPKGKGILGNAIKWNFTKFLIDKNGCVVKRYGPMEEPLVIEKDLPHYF
compound,measurement,setting,value
Nc1ncnc2c1C(=O)N(c1ccc(C3CCC(CC(=O)O)CC3)cc1)CCO2 (stereo not given),Potency,[1],inactive
same,Potency,[2],inactive
same,Potency,[3],inactive
same,Potency,[4],inactive
same,Potency,[5],inactive
same,Potency,[6],inactive
C=CC1(C)CC2CCC3C(C)(C(=O)O)CCCC3(C)C2=CC1=O (stereo not given),Potency,[1],inactive
same,Potency,[2],inactive
same,Potency,[3],inactive
same,Potency,[4],inactive
same,Potency,[5],inactive
same,Potency,[6],inactive
C/C=C(\C)C(=O)OC1C(C)C2(O)C3C=C(C)C(=O)C3CC(CO)=CC2C2C(C)(C)C12OC(C)=O (stereo not given),Potency,[1],inactive
same,Potency,[2],inactive
same,Potency,[3],inactive
same,Potency,[4],inactive
same,Potency,[5],inactive
same,Potency,[6],inactive
CC1(C)CC[C@]2(C(=O)O[C@@H]3O[C@H](CO)[C@@H](O)[C@H](O)[C@H]3O)CC[C@]3(C)C(=CCC4[C@@]5(C)C[C@@H](O)[C@H](O)[C@@](C)(CO)C5[C@H](O)C[C@]43C)C2[C@@H]1O (stereo not given in full),Potency,[1],inactive
same,Potency,[2],inactive
same,Potency,[3],inactive
same,Potency,[4],3.16 µM (active)
same,Potency,[5],inactive
same,Potency,[6],inactive
C/C=C(\C)C(=O)O[C@H]1C=CC(=O)O[C@H]1/C=C/[C@H](O)[C@@H](C)O,Potency,[1],inactive
same,Potency,[2],inactive
same,Potency,[3],inactive
same,Potency,[4],inactive
same,Potency,[5],inactive
same,Potency,[6],inactive
N#Cc1cc(-c2n[nH]c(-c3ccncc3)n2)ccn1,Potency,[1],inactive
same,Potency,[2],inactive
same,Potency,[3],inactive
same,Potency,[4],inactive
same,Potency,[5],inactive
same,Potency,[6],inactive
Cc1ccc(COC(=O)N2CC[C@@H](CNc3ncccn3)[C@@H](F)C2)cc1,Potency,[1],inactive
same,Potency,[2],inactive
same,Potency,[3],inactive
same,Potency,[4],inactive
same,Potency,[5],inactive
same,Potency,[6],inactive
COc1cc(/C=C/C(=O)OCC2OC(OC3(CO)OC(CO)C(O)C3O)C(O)C(O)C2O)ccc1O (stereo not given),Potency,[1],inactive
same,Potency,[2],inactive
same,Potency,[3],inactive
same,Potency,[4],inactive
same,Potency,[5],inactive
same,Potency,[6],inactive
C=C1[C@H](OC(C)=O)[C@H]2[C@@H](OC(C)=O)C(C)C[C@]2(OC(C)=O)C(=O)[C@H](C)/C=C/C(C)(C)C(=O)[C@H](OC(=O)C(C)C)[C@H]1OC(C)=O (stereo not given in full),Potency,[1],inactive
same,Potency,[2],inactive
same,Potency,[3],inactive
same,Potency,[4],inactive
same,Potency,[5],inactive
same,Potency,[6],inactive
O=C(O)Cn1nnc(-c2ccc(CN(CCCCOc3ccc(CN4CCCC4)cc3)CCc3ccccc3)cc2)n1,Potency,[1],inactive
same,Potency,[2],inactive
same,Potency,[3],inactive
same,Potency,[4],inactive
same,Potency,[5],inactive
same,Potency,[6],inactive
CC(=O)OCC1OC(O[C@H]2CC[C@]34C[C@]35CC(O)[C@]3(C)[C@@H]([C@H](C)CC/C=C(\C)C(=O)O)C(O)C[C@@]3(C)C5CC[C@H]4C2(C)C)C(O)C(O)C1OC1OCC(O)C(O)C1O (stereo not given in full),Potency,[1],inactive
same,Potency,[2],inactive
same,outcome,[3],inactive [at 11.6 µM]
same,"activity change, negative = thiol reactive",[4],154% [at 11.5 µM]
same,"activity, negative = inhibition",[5],-3.42% [at 11.6 µM]
same,redox activity (% of DA3003),[6],-5.4% [at 11.5 µM]
C/C=C/C(=O)OC1/C=C/C(O)C(OC(C)=O)CCC(=O)OC1C (stereo not given),Potency,[1],inactive
same,Potency,[2],inactive
same,Potency,[3],inactive
same,Potency,[4],inactive
same,Potency,[5],inactive
same,Potency,[6],inactive
O=C(O)[C@H]1Cc2ccccc2CN1,outcome,[1],inactive [at 4.49 µM]
same,"activity change, negative = inhibition",[2],3.24% [at 4.52 µM]
same,outcome,[3],inactive [at 6.45 µM]
same,"activity change, negative = thiol reactive",[4],-3.73% [at 6.41 µM]
same,"activity, negative = inhibition",[5],0% [at 6.45 µM]
same,redox activity (% of DA3003),[6],-3.86% [at 6.41 µM]
CC(=O)OC1CCC2(C)C(CCC3(C)C2CC=C2C4CC(C)(C)CCC4(C)CCC23C)C1(C)C(=O)O (stereo not given),Potency,[1],inactive
same,Potency,[2],inactive
same,Potency,[3],inactive
same,Potency,[4],inactive
same,Potency,[5],inactive
same,Potency,[6],inactive
CC1=C2C[C@@]3(C)C(CCC[C@@H]3C)C(O)C2(O)OC1=O (stereo not given in full),Potency,[1],inactive
same,Potency,[2],inactive
same,Potency,[3],inactive
same,Potency,[4],inactive
same,Potency,[5],inactive
same,Potency,[6],inactive
COc1cnc(-c2ccc(Cn3c(CC(C)(C)C(=O)O)c(SC(C)(C)C)c4cc(OC[C@@H]5Cc6ccccc6N5C(C)=O)ccc43)cc2)nc1,Potency,[1],inactive
same,Potency,[2],inactive
same,Potency,[3],inactive
same,Potency,[4],inactive
same,Potency,[5],inactive
same,Potency,[6],inactive
COC(=O)C1=CO[C@@H](O[C@@H]2O[C@H](CO)[C@@H](O)[C@H](O)[C@H]2O)[C@@H]2C(CO)=CC[C@H]12,Potency,[1],inactive
same,Potency,[2],inactive
same,Potency,[3],inactive
same,Potency,[4],inactive
same,Potency,[5],inactive
same,Potency,[6],inactive
CNC(=O)c1ccc2c(c1)CCO[C@H]2CCN1CCN(c2ccc(C(N)=O)cc2)CC1,Potency,[1],inactive
same,Potency,[2],inactive
same,Potency,[3],inactive
same,Potency,[4],inactive
same,Potency,[5],inactive
same,Potency,[6],inactive
CC1(C)CC[C@]2(C(=O)O[C@@H]3O[C@H](CO)[C@@H](O)[C@H](O)[C@H]3O)[C@H](O)C[C@]3(C)C(=CCC4[C@@]5(C)CC[C@H](O[C@@H]6OC[C@@H](O)[C@H](O)[C@H]6O)[C@@](C)(C(=O)O)C5CC[C@]43C)[C@@H]2C1 (stereo not given in full),Potency,[1],inactive
same,Potency,[2],inactive
same,Potency,[3],inactive
same,Potency,[4],inactive
same,Potency,[5],inactive
same,Potency,[6],inactive
CC1OC(OC2CCC3(C)C(CCC4(C)C3C=CC35OCC6(CCC(C)(C)CC63)CCC45C)C2(C)CO)C(OC2OC(CO)C(O)C(O)C2O)C(O)C1OC1OC(CO)C(O)C(O)C1O (stereo not given),Potency,[1],inactive
same,Potency,[2],inactive
same,"activity change, negative = inhibition",[3],1.11% [at 11.6 µM]
same,"activity change, negative = thiol reactive",[4],34% [at 11.5 µM]
same,"activity, negative = inhibition",[5],3.75% [at 11.6 µM]
same,redox activity (% of DA3003),[6],12.4% [at 11.5 µM]
